# MEKK3 PB1 HTS – modulators of MEKK3-MEK5 PB1 binding, primary screen, biochemical, wildtype MEKK3, multiplex bead flow cytometry, Alexa488-MEK5. AID 1529, 2009. bead-based flow cytometry, Alexa488-MEK5 binding to MEKK3; actives lie on both sides; 0 = blocked by unlabeled MEK5, 100 = vehicle. Mitogen-activated protein kinase kinase kinase 3 (Homo sapiens), Q99759. binding response (% of control), % at 10 µM. 1.4% of 290,000 active;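 active means binding response more than 3 SD above or below the average of its plate-row segment, actives on both sides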;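 further: Alexa488 bead fluorescence after subtracting the streptavidin-only scavenger bead signal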
# NTR1 ag – agonists of human NTR1, primary screen, imaging, U2OS cells, beta-arrestin-GFP, high content. 0.17% of 330,000 active. NTR1-U2OS beta-arrestin-GFP spot imaging, agonist mode. activation, % at 20 µM. Neurotensin receptor type 1 (Homo sapiens), P30989;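 active means activation at or above 40% of the spot to cytoplasm intensity ratio, with at least 20 cells analyzed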;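 further: 0% = DMSO without peptide and 100% = 100 nM NTR1 peptide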
# ANO1 block – TMEM16A chloride channel inhibitors, primary screen, cell-based, HTS; HEK293 TMEM16A/YFP iodide influx fluorescence, ionomycin; 1.2% of 310,000 active; Anoctamin-1 (Mus musculus), Q8BHY3; AID 588511, 2011; normalized B-score (activity score, 25-100; higher = stronger inhibition) at 10 µM;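 active means ratio plate-corrected score three or more library SD toward inhibition, starting fluorescence score within five deviations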;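 further: score derived from kinetic fluorescence span divided by baseline fluorescence per well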
# Target sequence (Q8BHY3 whole entry, looked up): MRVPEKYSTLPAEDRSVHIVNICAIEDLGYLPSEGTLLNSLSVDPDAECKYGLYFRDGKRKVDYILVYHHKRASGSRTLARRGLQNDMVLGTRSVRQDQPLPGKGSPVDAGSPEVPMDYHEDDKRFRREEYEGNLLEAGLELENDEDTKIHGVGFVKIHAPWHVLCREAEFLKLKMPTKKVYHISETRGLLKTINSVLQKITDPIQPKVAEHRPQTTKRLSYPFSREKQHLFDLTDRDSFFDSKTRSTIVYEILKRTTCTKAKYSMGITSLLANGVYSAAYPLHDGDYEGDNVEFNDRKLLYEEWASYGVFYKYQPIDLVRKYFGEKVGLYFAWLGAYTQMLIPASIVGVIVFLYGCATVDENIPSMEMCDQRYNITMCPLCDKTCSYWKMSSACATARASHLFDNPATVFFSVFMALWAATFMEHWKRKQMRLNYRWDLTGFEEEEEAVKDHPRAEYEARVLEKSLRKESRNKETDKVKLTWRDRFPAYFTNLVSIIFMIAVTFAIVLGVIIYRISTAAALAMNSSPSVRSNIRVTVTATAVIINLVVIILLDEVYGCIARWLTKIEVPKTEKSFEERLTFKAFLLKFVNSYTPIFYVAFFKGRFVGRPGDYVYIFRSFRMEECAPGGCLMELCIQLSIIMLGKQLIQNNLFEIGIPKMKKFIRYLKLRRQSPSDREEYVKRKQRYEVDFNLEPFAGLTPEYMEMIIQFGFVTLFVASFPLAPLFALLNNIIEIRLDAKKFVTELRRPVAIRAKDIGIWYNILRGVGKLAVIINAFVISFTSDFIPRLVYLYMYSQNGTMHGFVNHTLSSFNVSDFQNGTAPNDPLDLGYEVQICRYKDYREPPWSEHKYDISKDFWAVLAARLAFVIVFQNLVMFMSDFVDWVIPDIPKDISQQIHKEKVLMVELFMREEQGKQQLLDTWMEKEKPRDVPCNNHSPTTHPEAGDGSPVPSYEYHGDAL
# MEKK2mut PB1 HTS – MEK5 binding signal on mutant MEKK2 PB1, primary screen, biochemical, multiplex bead flow cytometry, Alexa488-MEK5. AID 1530, 2009. percent response, % at 10 µM. 0.35% of 290,000 active. Alexa488-MEK5 binding to MEKK2 mutant; in the data active means percent response above about 24%, passing the limit was not always enough
# ANO1 activ – TMEM16A chloride channel activators or potentiators, primary screen, cell-based, HTS; B-score at 10 µM; 0.3% of 340,000 active; HEK293 TMEM16A/YFP-H148Q/I152L, iodide quench fluorescence; hits give low values; AID 623877, 2012;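 active means fluorescence-ratio B-score plate-corrected deviation score at least 3 library SD below zero, with starting fluorescence score within 5 deviations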;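 further: channel opened by trigger with iodide after compound preincubation; score built on the fluorescence ratio of max minus min over baseline; more negative score means more quench and so TMEM16A activation or potentiation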
# MEKK2wt PB1 HTS – modulators of MEK5 binding to wildtype MEKK2, primary screen, biochemical, multiplex bead flow cytometry, Alexa488-MEK5; AID 1531, 2009; binding response (% of control), % at 10 µM; Mitogen-activated protein kinase kinase kinase 2 (Homo sapiens), Q9Y2U5; Alexa488-MEK5 binding to MEKK2 WT; actives lie on both sides; 1.1% of 290,000 active; in the data active means binding response below about 67% or above about 130%
# MEKK2wt confirm – modulators of MEK5 binding to wildtype MEKK2, confirmation, biochemical, single concentration, multiplex bead flow cytometry; Alexa488-MEK5 binding to MEKK2 WT; actives lie on both sides; AID 1892, 2009; binding response (% of control), % at 10 µM; shares compounds with MEKK3 PB1 HTS; 2.4% of 5,900 active; in the data active means binding response below about 16% or above about 210%; inactive means in between
# MEKK2mut confirm – mutant MEKK2 PB1-MEK5 binding signal retest – biochemical, single concentration, multiplex bead flow cytometry, confirmation; shares compounds with MEKK3 PB1 HTS; Alexa488-MEK5 binding to MEKK2 mutant; percent response, % at 10 µM; 2% of 5,900 active; AID 1893, 2009; in the data active means percent response mostly above about 71%, no sharp cut-off; inactive means mostly below about 38%;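 further: higher means compound restores mutant binding toward wildtype level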
# MEKK3 confirm – MEKK3 wild-type PB1 binding to MEK5, inhibitors, confirmation, biochemical, bead multiplex flow cytometry, single concentration, wildtype; binding response (% of control), % at 10 µM; Alexa488-MEK5 binding to MEKK3; hits give low values; shares compounds with MEKK3 PB1 HTS; 1.8% of 5,900 active;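 active means binding response below 72% of control, or above a set upper limit, though filed actives all read lower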;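 further: 100% = DMSO only wells and 0% = binding blocked by excess unlabeled MEK5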
# * marks the source's active call; other numbers are inactive results; i = inactive; / = no result given; [ ] = dose if it differs, or a comment. Hits are enriched below; roughly 3.4% of the tested compounds scored in any of these assays.
SMILES,MEKK3 PB1 HTS,NTR1 ag,ANO1 block,MEKK2mut PB1 HTS,ANO1 activ,MEKK2wt PB1 HTS,MEKK2wt confirm,MEKK2mut confirm,MEKK3 confirm
CC[C@@H](C)[C@H](CNC)NC[C@@H](Cc1cccc2ccccc12)NCCc1cccc(C(F)(F)F)c1,114,16,100*,74*,i,318*,247*,101*,113
O=[N+]([O-])c1ccc(Sc2nnnn2-c2ccccc2)nc1,100,1,/,5,/,99,/,/,/
C#CCOCCOCCOCCNc1nc(N2CCN(C(=O)[C@H](CCC(=O)O)n3cc(C(N)Cc4ccc(O)cc4)nn3)CC2)nc(N2CCN(C(=O)[C@H](CCC(=O)O)n3cc(C(N)[C@H](C)CC)nn3)CC2)n1 (some centres undefined),90,0,i,-11,i,86,/,/,/
CC/C(C)=N/NC(=S)NCc1ccco1,96,-1,i,-2,i,94,/,/,/
COc1cc(/C=N/n2cnnc2)ccc1OC(=O)c1ccncc1,56*[inhibitor],0,i,-9,i,70,97,-5,98
O=C(Nc1ccnn1C1CCN(C(=O)Cc2ccccc2F)CC1)C1CC1,97,0,i,0,i,101,/,/,/
Cc1ccccc1OCC(O)CNC1CCC(NCC(O)COc2ccccc2C)CC1 (centres undefined),111,19,i,76*,i,219*,207*,70*,111
O=c1[nH]c(NNC(=S)NC2CCCCC2)nc2c1C1(CCCC1)Cc1ccccc1-2,99,12,i,-1,i,103,/,/,/
CCOC(=O)c1ccc(NC(=O)C(=O)NCc2ccncc2)cc1,19*[inhibitor],0,i,-15,i,24*[inhibitor],111,12,104
O=C1CCCc2c1[nH]c1ccccc21,128*,2,i,6,i,104,107,4,102
Cc1ccc(C)c(NC(=S)NNC(=O)c2sccc2C)c1,78,1,i,-9,i,82,/,/,/
COc1ccc(OC)c2c1sc(=NC(=O)C1COc3ccccc3O1)n2C (centres undefined),79,10,i,-17,i,90,/,/,/
COc1ccc(CCN2CCC(Nc3nc4ccccc4n3Cc3ccc(F)cc3)CC2)cc1,67,24,i,38*,i,150*,179,33,102
N#CC(C#N)=c1ccc2c(c1)N1C(c3ccccc3)=CC(c3ccccc3)C3CCCCC31N=2 (centres undefined),27*[inhibitor],1,i,-33,i,91,45,-28,61*
COc1ccc(/C=N/NC(=O)Cc2n[nH]c(=O)[nH]c2=O)cc1,87,1,i,-14,i,88,/,/,/
CCc1nnc(NC(=O)/C=C/c2ccco2)s1,131*,4,i,2,i,111,88,-3,82
COc1ccc(Cn2c(=O)[nH]c3cc(C(=O)N4CCN(c5ccc(C(C)=O)cc5)CC4)ccc3c2=O)cc1,99,-1,i,0,i,102,/,/,/

# Screening data (PubChem)
